Source: PubChem (National Center for Advancing Translational Sciences (NCATS))
Shown are actives, neighbours in structure and some others; about 0.43% of the full set was active somewhere.
GAA glycogen mod = inhibitors or activators of human alpha-glucosidase glycogen cleavage. 0.38% of 300,000 active. P10253. Potency, µM (series often up to 76.4 µM), for inactives: at the highest dose activity change, negative = inhibition, usual class: inhibitors. recombinant GAA, glycogen substrate, Amplex Red glucose oxidase fluorescence. AID 2100;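 also: potency is read from the fitted curve at half-maximal effect; 0% = full enzyme reaction and -100% = no-enzyme basal signal; the screen sought inhibitors and activators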
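Recombinant enzyme (4 nM final) with compounds titrated up to 77 uM and bovine liver glycogen (30 ug) in citrate pH 5.0, 0.01% Tween-20, 37 C 40 min. Released glucose detected by Amplex Red/glucose oxidase (Ex 573/Em 610); AC50 from Hill fits.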
GLA spleen mod = alpha-galactosidase A (human) modulation; human spleen homogenate, 4MU-alpha-Gal fluorescence, 40 min; Potency, µM (doses to about 80 µM), for the others: at the top dose activity change, negative = inhibition, hits mostly inhibitors; 0.008% of 240,000 active;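 also: potency is read from the fitted curve at half-maximal effect; 0% = enzyme with vehicle and -100% = no enzyme basal signal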
Target sequence (P06280 32-429 limits assumed): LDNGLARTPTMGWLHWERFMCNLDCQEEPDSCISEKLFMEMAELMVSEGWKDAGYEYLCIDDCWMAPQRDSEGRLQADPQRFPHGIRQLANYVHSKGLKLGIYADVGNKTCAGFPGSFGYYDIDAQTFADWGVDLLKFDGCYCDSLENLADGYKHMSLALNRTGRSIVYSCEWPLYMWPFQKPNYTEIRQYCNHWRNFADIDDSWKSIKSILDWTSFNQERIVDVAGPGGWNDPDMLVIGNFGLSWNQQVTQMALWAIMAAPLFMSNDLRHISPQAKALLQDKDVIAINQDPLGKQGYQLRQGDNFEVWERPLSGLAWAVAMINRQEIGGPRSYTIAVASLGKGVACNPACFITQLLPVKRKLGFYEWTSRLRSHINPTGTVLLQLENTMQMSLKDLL
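Fluorogenic readout (Ex 365/Em 440 nm) of 4-methylumbelliferone released from 1 mM 4-MU-alpha-galactoside by spleen homogenate, 40 min at 37C, pH 5.0. Data normalized to no-enzyme and enzyme controls; Hill-equation AC50 from compound titrations.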
GLA inh pH 4.5 = inhibitors of human alpha-galactosidase A at pH 4.5; P06280; purified enzyme, 4-MU-alpha-Gal fluorescence, pH 4.5; activity change, negative = inhibition, % at 105 µM; 230,000 tested, under 10 active; AID 1467;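 also: 0% = full activity with enzyme and -100% = basal without enzyme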
N370S GC mod = inhibits or activates N370S mutant glucocerebrosidase; P04062; N370S GC spleen homogenate, 4MU-glucoside fluorescence; Potency, µM (series often up to 59.4 µM), for inactives: at the top dose activity change, negative = inhibition, usual class: inhibitors; 0.092% of 330,000 active;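 also: potency is read from the fitted curve at half-maximal effect; 0% = full enzyme activity and -100% = no enzyme basal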
GAA inh = blocks human lysosomal alpha-glucosidase; 0.005% of 200,000 active; P10253; purified human GAA, 4-MU-alpha-glucoside fluorescence; Potency, µM (doses to about 76.9 µM), for inactives: at the highest dose activity change, negative = inhibition, usual class: inhibitors;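 also: potency is read from the fitted curve at half-maximal effect; plate controls were uninhibited enzyme wells for no effect and no-enzyme background for full effect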
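Endpoint fluorogenic read: 20 min room-temperature reaction of 4 nM human alpha-glucosidase with 400 uM 4-methylumbelliferyl-alpha-D-pyranoside, pH 5.0, quenched with 1M NaOH/1M glycine pH 10. AC50 from Hill modeling.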
aGlu spleen mod = lysosomal alpha-glucosidase (human) modulation | human spleen homogenate, 4-MU-alpha-glucoside fluorescence | P10253 | Potency, µM (titrated, usually from 79.9 µM), without a hit: at the top dose activity change, negative = inhibition, most hits filed as inhibitors | AID 2112 | 0.006% of 240,000 active;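 also: potency is read from the fitted curve at half-maximal effect; 0% = enzyme with vehicle and -100% = no enzyme basal signal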
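AC50 values come from Hill-equation fits of concentration-response data, normalized to no-enzyme and full-activity controls. Enzyme source: 1 ug human spleen homogenate; 1 mM fluorogenic 4-MU glucoside, pH 5.0 citrate buffer, 37 C, 40 min.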
Active calls of the source: *; ? = inconclusive; . = no result given; [ ] = another dose, or the depositor's remark. Calls follow the shape of the dose curve; as a rule, active = well fitted curve in the direction sought with a large enough effect; inconclusive = small, poorly fitted or top-dose-only effect, or another doubt; inactive = no such curve, though single readings can be large; an effect the other way counts as inactive or inconclusive.

SMILES | GAA glycogen mod | GLA spleen mod | GLA inh pH 4.5 | N370S GC mod | GAA inh | aGlu spleen mod
CN1C(=O)/C(=C/C=C2\SCCN2C)N(C)C1=S | 11µM* | -3% | -11[21.1 µM] | -10% | ? | -3%
COc1ccc(N(CC(=O)Nc2cccc(F)c2)S(=O)(=O)c2c(C)[nH]c(=O)[nH]c2=O)cc1 | . | . | . | 11µM* | . | .
CN(C)S(=O)(=O)c1ccc(C(=O)NCc2nnc(SCC(=O)c3ccccc3)o2)cc1 | . | . | . | -9% | . | .
C#CCOCCOCCOCCNc1nc(N2CCN(C(=O)CCCCCCCCCCNC(=O)Cn3cc(C[C@@H](C)O)nn3)CC2)nc(N2CCN(C(=O)CCCCCCCCCCNC(=O)[C@H](CCCCN)n3cc(C[C@@H](C)CC)nn3)CC2)n1 | . | . | . | 22µM* | . | .
Cc1cc(OCc2ccc(C(=O)NN=C3CCCC3)cc2)ccc1Cl | -3% | -2% | 3 | 10% | -4% | 5%
COc1cc(-c2nc3cnccn3c2Nc2c(C)cccc2C)ccc1O | 14µM* | -3% | -2 | 0% | -1% | 0%
COc1cccc(CNC(=O)c2cc(=O)[nH]c3ccc(S(=O)(=O)N4CCCC4)cc23)c1 | 9%[76.3 µM] | . | . | . | . | .
Cc1cc(/C=C(\C#N)C(=O)N2CCOCC2)c(C)n1C1CCCC1 | 12% | -15% | -6 | -6% | . | -23%
COc1ccc(S(=O)(=O)N2CCN(Cc3cccc(OC)c3)CC2)cc1 | 5%[76.3 µM] | . | . | -12% | . | .
CC(C)c1ccc(O)c(N)c1 | 10µM* | 4% | -15 | 0% | 2% | -8%
Cc1ccc(/C(O)=C/c2nc3cc(C)ccc3oc2=O)cc1 | 16µM* | -6% | -5 | 6% | . | -8%
CC12CCC=CC1C(c1ccoc1)N(Cc1ccccc1)C2=O (stereo not given) | . | 1% | . | 1% | . | -10%
CCOC(=O)C1=C(C)N=C2c3ccccc3C(=O)C2C1c1ccc(Cl)cc1 (stereo not given) | -29% | -2% | 1 | -5%[12.8 µM] | -3% | -10%
O=C1CCCN1S(=O)(=O)c1ccc(F)cc1 | -8%[76.3 µM] | . | . | -2% | . | .
CCn1nc(C)cc1Nc1ccccc1 | 14µM* | 3% | -8 | ? | -11% | -5%
COC(=O)C1=C(C(=O)OC)[C@@H]2N(Cc3ccccc3)c3ccccc3[C@@]23C[C@@H](C(=O)OC)N(S(=O)(=O)c2ccc(C)cc2)C3=N1 | . | 0%[17.5 µM] | 1 | 8%[12.8 µM] | . | -2%[17.4 µM]
COc1ccc(-n2sc3c(c2=S)-c2cc(OC)ccc2NC3(C)C)cc1 | ? | 7% | 0 | 2% | 1% | -17%
COc1ccc(-c2ccoc2)cc1C1C2C=CCC(C)C2C(=O)N1Cc1ccccc1 (stereo not given) | . | 7% | . | 14% | . | 2%
CCc1cccc(CC)c1NC(=S)NCC(c1cccnc1)N1CCOCC1 (stereo not given) | -7% | 3% | 6 | 11% | 0% | -1%
Cc1ccc(/C=N/c2sc3c(c2C#N)CCC3)o1 | 22µM* | 11% | 2 | -10% | 7% | 8%
CCOc1nsc(OCC)n1 | 9% | 4% | 3 | 6% | . | 6%
CCOc1cc(/C=C/c2cc(C(F)(F)F)[nH]c(=O)n2)ccc1O | 7.9µM* | 3% | -10 | -16% | -9% | -5%
CCOC(=O)OCC1OC(c2ccccc2)C=CC1OC(=O)OCC (stereo not given) | . | 5%[17.5 µM] | . | -13%[12.8 µM] | . | -5%[17.4 µM]
c1ccc(C2[C@H]3CN(CC4CCCCC4)[C@H](c4ccccc4)C34CC2(c2cccnc2)C4)cc1 (stereo not given in full) | -1% | 3% | 2 | 14µM* | . | 1%
COCCn1c(-c2ccccc2)nc2c(c(=O)c3ccccc3n2C)c1=O | 5% | -6% | 3 | 11% | 2% | -2%
Cc1ccccc1N1CCN(S(=O)(=O)c2nnc(NC(=O)c3ccco3)s2)CC1 | 0%[76.3 µM] | . | . | -3% | . | .
Nc1ccccc1Nc1ccccc1 | ? | -6% | 0 | -4% | 2% | 4%
